Compounds without any hit were thinned out: in the full panel of roughly 83,000, 20% have a hit.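 Single-concentration screen, 48 h exposure, 96-well plates. Endpoint: percent growth. Below 10 = active.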 Activity calls are given as the source filed them.
Assays:
Assay in all cases: NCI-60 one-dose screen, 48 h (100 = growth as untreated, 0 = no growth, -100 = all killed)
Settings in all cases: 10 µM unless noted
[1] = test system: HCT-15 colon
[2] = test system: HT29 colon
[3] = test system: SNB-75 CNS
[4] = test system: SNB-19 CNS
[5] = test system: U251 CNS
[6] = test system: PC-3 prostate
[7] = test system: SK-MEL-5 melanoma
[8] = test system: LOX IMVI melanoma
[9] = test system: SK-MEL-28 melanoma

Measured: growth

C=C1C(=O)O[C@H]2[C@H]1CC/C(COC(=O)N[C@H](Cc1c[nH]c3ccccc13)C(=O)OC)=C\CC[C@@]1(C)O[C@@H]21
active: [1] 1.89% | [9] 9.69%
inactive: [2] 14.9% | [3] 82% | [4] 66.7% | [5] 72.7% | [6] 57.3% | [7] 39% | [8] 13.7%

CC/C(=N/NC(N)=O)c1ccccc1
inactive: [1] 91.2% | [2] 104% | [3] 98% | [4] 108% | [5] 102% | [6] 102% | [7] 102% | [8] 99% | [9] 101%

Cn1c(=O)c2c(nc(N3CCCC3)n2C)n(C)c1=O
inactive: [1] 103% | [2] 94.5% | [3] 89.9% | [4] 106% | [5] 87.5% | [6] 91.2% | [7] 102% | [8] 96.5% | [9] 104%

CCCCC[C@H]1C/C=C2/C(=O)C=C[C@@H]2C/C=C\CCCC(=O)O[C@@H](CCCCC)C/C=C2/C(=O)C=C[C@@H]2C/C=C\CCCC(=O)O1
active: [1] -54.5% | [2] -77.9% | [3] -80.8% | [4] -83.4% | [5] -94.3% | [6] -71% | [7] -97.4% | [8] -87.1% | [9] -81.9%

Cc1cc(N(CCCNc2ccnc3cc(Cl)ccc23)Cc2ccco2)nc(N2CCN(C)CC2)n1
active: [7] -42.6% | [8] 0.725% | [9] -75.2%
inactive: [1] 16.9% | [2] 12.4% | [3] 68.7% | [4] 58.2% | [5] 28.6% | [6] 51.5%

Fc1ccc2c(c1)c(-c1nc(-c3c[nH]c4ncccc34)cs1)cn2CCCN1CCCCC1
active: [1] -8.44% | [2] -38.4% | [7] -52% | [9] -68.3%
inactive: [3] 64% | [4] 60.1% | [5] 24.9% | [6] 47.9% | [8] 44%

Cn1cnc2c1c(=O)n(CCC(=O)Nc1ccc(F)cc1)c(=O)n2C
inactive: [1] 104% | [2] 86.6% | [3] 94.6% | [4] 105% | [5] 96.2% | [6] 91.1% | [7] 107% | [8] 102% | [9] 110%

CCNCCCn1c2c(c3ccc([N+](=O)[O-])cc3c1=O)C(=O)c1cc(OC)cnc1-2
active: [1] -12% | [2] -11% | [3] -23.8% | [5] -73.3% | [6] 1.89% | [7] -97.3% | [8] -91% | [9] -31.5%
inactive: [4] 10.6%

Cn1cc(-c2csc(-c3cn(CCCN4CCCCC4)c4ccc(Br)cc34)n2)c2cccnc21
inactive: [3] 63.6%
active: [1] -78.2% | [2] -72.8% | [4] -45.3% | [5] -80.6% | [6] -8.66% | [7] -33.7% | [8] -71.4% | [9] -86.6%

Cc1cccc(C)c1NC(=O)CSC(=S)N1CCCCC1
inactive: [1] 105% | [2] 103% | [3] 96% | [4] 111% | [5] 105% | [6] 97.6% | [7] 112% | [8] 98.2% | [9] 105%

Cn1cc(-c2csc(-c3cn(CCNC(=O)OC(C)(C)C)c4ccccc34)n2)c2cccnc21
inactive: [1] 60.1% | [2] 90.9% | [3] 88.5% | [4] 94.3% | [5] 83.1% | [6] 36.9% | [7] 20.1% | [8] 82.4% | [9] 94.3%

COC(=O)[C@]12CC[C@@H](C)[C@H](C)[C@@H]1C1=CC[C@@H]3[C@@](C)(CC#N)C4=C(C[C@@]3(C)[C@]1(C)CC2)OC[C@]4(C)C=O
active: [1] 0.689% | [2] -20.7% | [4] 8.5% | [5] -45.7% | [6] 9.95% | [7] -89% | [8] -99% | [9] -19.6%
inactive: [3] 19.3%

C[C@]12CC[C@@H]3c4ccc(O)cc4CC[C@H]3[C@@H]1C[C@H](O)[C@@H]2O
inactive: [1] 97.3% | [2] 109% | [3] 82% | [4] 102% | [5] 100% | [6] 92.4% | [7] 94.1% | [8] 92.4% | [9] 96.5%

Cc1cc(N2CCCC2)nc(N(CCNc2ccnc3cc(Cl)ccc23)Cc2ccco2)n1
active: [2] 5.58% | [6] 0.723% | [7] -93% | [8] 4.43%
inactive: [1] 18.3% | [3] 68.8% | [4] 29.4% | [5] 46.5% | [9] 31%

Cc1cc(N2CCCCC2)nc(N(CCNc2ccnc3cc(Cl)ccc23)Cc2ccco2)n1
inactive: [1] 13.8% | [3] 43.9% | [5] 14.4% | [6] 13.9% | [9] 38.9%
active: [2] 6.61% | [4] -69.9% | [7] -90.5% | [8] -12.6%

C=C1C(=O)O[C@H]2[C@H]1CC/C(COC(=O)NCc1c[nH]c3ccccc13)=C\CC[C@@]1(C)O[C@@H]21
active: [1] 4.35% | [2] 8.59%
inactive: [3] 72.1% | [4] 69.4% | [5] 82.8% | [6] 50.4% | [7] 45.2% | [8] 16.4% | [9] 33.9%

NC(=O)NCC1CCCCC1
inactive: [1] 94.5% | [2] 102% | [3] 90.7% | [4] 115% | [5] 104% | [6] 104% | [7] 109% | [8] 94.1% | [9] 110%

N=c1ccc2nc3c(cc(N)c4ccccc43)oc-2c1
active: [1] -69.9% | [2] -63% | [3] -100% | [4] -94.7% | [5] -87.8% | [6] -39.3% | [7] -100% | [8] -95.6% | [9] -78.8%

O=C(/C(=C(\C(=O)c1ccccc1)c1ccccc1)c1ccccc1)c1ccccc1
inactive: [1] 24% | [2] 37.6% | [3] 72.8% | [4] 74% | [5] 47.3% | [6] 30% | [7] 59.5% | [8] 64.6% | [9] 89.8%

COc1cc(-c2cc3ncccc3c3nc(N)c4cccnc4c23)cc(OC)c1OC
inactive: [1] 21.5% | [4] 44.5% | [5] 18.9% | [6] 22% | [7] 15.8% | [8] 24.1% | [9] 62.7%
active: [2] 4.14% | [3] 6.07%

Nc1nc(Br)nc2c1ncn2C1CC(O)C(CO)O1 (configuration not stated)
inactive: [1] 59.1% | [2] 66.3% | [3] 77.4% | [4] 48.6% | [5] 68.7% | [6] 70.1% | [7] 51.2% | [8] 82.4% | [9] 95.8%

CCN(CC)CCCCCNc1cc(OC(=O)c2ccccc2)cc2cccnc12
inactive: [1] 78.5% | [2] 20.3% | [3] 70.9% | [4] 101% | [5] 98.2% | [6] 77% | [7] 138% | [8] 58.1% | [9] 121%

NCCn1cc(-c2nc(-c3c[nH]c4ncccc34)cs2)c2cc(F)ccc21
inactive: [1] 58.9% | [2] 67.2% | [3] 64.2% | [4] 86.1% | [5] 84.1% | [6] 58.5% | [7] 80% | [8] 81.7% | [9] 101%

N#Cc1cnc2cc(OC[C@@H](O)CO)c(NC(=O)C3CCCC3)cc2c1Nc1ccc(OCc2cccc(F)c2)c(Cl)c1
inactive: [1] 29.4% | [4] 65.3% | [5] 61.9% | [7] 61.5%
active: [2] -11.3% | [3] -0.333% | [6] -58.9% | [8] -84.8% | [9] -85.2%

COc1ccc(C2C(C#N)=C(N)Oc3c2sc2c(F)cccc32)cc1 (configuration not stated)
inactive: [1] 24.4% | [4] 22.8% | [5] 24.2% | [6] 15.7% | [7] 22.5% | [8] 29.9% | [9] 60.5%
active: [2] 7.77% | [3] 3.73%

O=Cc1nc2ccccc2[nH]1
inactive: [1] 108% | [2] 91% | [3] 80% | [4] 101% | [5] 92.2% | [6] 78.7% | [7] 102% | [8] 91.2% | [9] 116%

CCOC(=O)N1CCN(CCCCOc2ccc(C(C)(C)CC)cc2)CC1
inactive: [1] 87.7% | [2] 78.1% | [3] 106% | [4] 108% | [5] 88.5% | [6] 71.5% | [7] 88.6% | [8] 99.7% | [9] 100%

Fc1ccc(NCc2nnc(-c3ccc(Cl)cc3)o2)cc1
inactive: [1] 81.7% | [2] 70% | [3] 73.6% | [4] 83.2% | [5] 77.8% | [6] 54.3% | [7] 79.8% | [8] 80.1% | [9] 93.9%

Source: PubChem BioAssay (NCI)
